Experimental data published in the supplement of paper PMC10849652.
The full data set covers some 7,900 targets. This sample favours those with a hit. About 0.6% of all pairs of compound and target were hits.

UniProt Q92947, sequence (Q92947 whole entry, looked up): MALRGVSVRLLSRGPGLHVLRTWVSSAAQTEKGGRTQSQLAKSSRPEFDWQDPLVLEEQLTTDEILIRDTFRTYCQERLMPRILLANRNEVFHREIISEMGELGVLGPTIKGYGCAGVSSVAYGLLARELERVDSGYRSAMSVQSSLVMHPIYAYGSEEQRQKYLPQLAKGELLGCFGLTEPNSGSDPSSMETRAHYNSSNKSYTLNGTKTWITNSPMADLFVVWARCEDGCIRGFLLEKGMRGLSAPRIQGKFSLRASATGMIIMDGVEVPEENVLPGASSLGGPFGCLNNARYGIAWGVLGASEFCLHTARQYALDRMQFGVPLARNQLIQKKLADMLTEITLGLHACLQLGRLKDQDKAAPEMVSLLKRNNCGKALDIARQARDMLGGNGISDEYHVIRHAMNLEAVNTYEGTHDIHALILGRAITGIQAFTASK
UniProt Q9H0R4, sequence (Q9H0R4 whole entry, looked up): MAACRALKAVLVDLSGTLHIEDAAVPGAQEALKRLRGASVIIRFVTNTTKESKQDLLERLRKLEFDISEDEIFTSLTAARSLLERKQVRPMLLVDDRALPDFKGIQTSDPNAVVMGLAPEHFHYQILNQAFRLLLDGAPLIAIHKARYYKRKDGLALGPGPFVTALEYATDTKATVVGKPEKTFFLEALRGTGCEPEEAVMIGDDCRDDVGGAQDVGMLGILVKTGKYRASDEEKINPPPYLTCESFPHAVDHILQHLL
UniProt P0CL80, sequence (P0CL80 whole entry, looked up): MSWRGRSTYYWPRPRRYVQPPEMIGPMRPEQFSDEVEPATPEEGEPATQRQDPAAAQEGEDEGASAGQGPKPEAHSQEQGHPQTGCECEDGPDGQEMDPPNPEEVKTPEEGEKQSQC
UniProt Q9Y3D6, sequence (Q9Y3D6 whole entry, looked up): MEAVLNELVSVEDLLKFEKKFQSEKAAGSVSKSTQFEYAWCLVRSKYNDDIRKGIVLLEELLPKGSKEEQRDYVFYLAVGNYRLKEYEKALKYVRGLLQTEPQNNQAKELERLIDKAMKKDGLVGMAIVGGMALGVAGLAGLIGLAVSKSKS
UniProt Q86UX7, sequence (Q86UX7 whole entry, looked up): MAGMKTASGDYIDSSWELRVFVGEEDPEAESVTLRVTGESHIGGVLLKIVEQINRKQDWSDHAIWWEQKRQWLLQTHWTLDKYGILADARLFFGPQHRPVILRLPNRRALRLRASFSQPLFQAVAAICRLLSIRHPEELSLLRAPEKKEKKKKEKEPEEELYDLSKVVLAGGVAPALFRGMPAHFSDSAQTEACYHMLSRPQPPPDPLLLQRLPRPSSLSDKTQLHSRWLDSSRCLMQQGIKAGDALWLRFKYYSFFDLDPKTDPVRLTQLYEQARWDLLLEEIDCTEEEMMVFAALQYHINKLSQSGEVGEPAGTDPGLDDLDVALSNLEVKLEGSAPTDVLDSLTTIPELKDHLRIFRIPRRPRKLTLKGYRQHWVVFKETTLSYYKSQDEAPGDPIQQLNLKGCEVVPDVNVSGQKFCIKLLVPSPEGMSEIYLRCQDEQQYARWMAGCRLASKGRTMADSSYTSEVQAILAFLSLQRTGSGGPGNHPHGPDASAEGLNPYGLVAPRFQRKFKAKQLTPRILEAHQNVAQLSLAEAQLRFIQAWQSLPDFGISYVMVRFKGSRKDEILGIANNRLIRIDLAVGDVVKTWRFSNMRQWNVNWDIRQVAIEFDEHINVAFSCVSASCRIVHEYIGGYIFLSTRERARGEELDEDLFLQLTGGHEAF
UniProt Q01628, sequence (Q01628 whole entry, looked up): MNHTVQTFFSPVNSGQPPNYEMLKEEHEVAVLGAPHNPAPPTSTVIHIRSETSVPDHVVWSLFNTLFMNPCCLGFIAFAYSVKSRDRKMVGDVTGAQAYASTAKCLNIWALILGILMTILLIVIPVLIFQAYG
UniProt P36969, sequence (P36969 whole entry, looked up): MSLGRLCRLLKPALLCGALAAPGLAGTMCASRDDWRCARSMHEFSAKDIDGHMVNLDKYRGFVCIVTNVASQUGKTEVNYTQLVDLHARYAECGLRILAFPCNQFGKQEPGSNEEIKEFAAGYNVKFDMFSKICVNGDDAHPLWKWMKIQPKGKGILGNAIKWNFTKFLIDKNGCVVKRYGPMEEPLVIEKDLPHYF
UniProt P40939, sequence (P40939 whole entry, looked up): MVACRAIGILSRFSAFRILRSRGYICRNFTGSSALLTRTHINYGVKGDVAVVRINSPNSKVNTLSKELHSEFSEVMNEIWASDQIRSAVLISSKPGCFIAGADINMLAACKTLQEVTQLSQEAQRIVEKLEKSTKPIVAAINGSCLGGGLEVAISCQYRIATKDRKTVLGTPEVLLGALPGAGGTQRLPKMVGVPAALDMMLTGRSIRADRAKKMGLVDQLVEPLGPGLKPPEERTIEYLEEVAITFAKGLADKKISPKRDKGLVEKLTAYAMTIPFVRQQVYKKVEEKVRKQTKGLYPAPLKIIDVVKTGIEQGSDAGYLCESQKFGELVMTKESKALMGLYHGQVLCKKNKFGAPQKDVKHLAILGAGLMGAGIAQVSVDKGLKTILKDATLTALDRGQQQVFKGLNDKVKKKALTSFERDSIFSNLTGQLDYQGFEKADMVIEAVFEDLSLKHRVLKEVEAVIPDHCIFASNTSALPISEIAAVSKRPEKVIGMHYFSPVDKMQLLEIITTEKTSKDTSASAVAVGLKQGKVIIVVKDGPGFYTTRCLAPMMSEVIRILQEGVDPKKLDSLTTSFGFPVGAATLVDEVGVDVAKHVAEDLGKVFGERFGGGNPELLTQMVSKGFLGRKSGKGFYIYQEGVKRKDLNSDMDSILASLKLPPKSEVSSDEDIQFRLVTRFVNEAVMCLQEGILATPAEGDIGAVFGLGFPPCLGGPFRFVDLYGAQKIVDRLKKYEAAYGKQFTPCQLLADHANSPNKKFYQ
UniProt O43524, sequence (O43524 whole entry, looked up): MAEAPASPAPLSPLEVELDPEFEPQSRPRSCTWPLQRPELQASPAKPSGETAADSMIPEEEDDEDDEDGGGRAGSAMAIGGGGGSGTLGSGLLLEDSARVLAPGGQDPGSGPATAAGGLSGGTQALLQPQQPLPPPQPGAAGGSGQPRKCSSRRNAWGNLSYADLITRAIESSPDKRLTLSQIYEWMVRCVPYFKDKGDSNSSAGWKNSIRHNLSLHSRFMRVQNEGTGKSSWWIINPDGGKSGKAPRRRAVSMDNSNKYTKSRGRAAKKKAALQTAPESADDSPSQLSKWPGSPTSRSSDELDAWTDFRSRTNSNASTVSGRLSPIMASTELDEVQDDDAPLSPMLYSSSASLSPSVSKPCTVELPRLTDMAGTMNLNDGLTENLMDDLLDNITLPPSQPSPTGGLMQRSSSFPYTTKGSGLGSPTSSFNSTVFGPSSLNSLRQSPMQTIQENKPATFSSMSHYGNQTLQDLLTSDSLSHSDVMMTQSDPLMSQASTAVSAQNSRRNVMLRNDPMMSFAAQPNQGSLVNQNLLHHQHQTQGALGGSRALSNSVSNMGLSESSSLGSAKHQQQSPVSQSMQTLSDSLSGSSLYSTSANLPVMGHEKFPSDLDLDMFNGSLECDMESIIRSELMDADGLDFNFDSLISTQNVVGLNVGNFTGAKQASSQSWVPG
UniProt Q9BYC5, sequence (Q9BYC5 whole entry, looked up): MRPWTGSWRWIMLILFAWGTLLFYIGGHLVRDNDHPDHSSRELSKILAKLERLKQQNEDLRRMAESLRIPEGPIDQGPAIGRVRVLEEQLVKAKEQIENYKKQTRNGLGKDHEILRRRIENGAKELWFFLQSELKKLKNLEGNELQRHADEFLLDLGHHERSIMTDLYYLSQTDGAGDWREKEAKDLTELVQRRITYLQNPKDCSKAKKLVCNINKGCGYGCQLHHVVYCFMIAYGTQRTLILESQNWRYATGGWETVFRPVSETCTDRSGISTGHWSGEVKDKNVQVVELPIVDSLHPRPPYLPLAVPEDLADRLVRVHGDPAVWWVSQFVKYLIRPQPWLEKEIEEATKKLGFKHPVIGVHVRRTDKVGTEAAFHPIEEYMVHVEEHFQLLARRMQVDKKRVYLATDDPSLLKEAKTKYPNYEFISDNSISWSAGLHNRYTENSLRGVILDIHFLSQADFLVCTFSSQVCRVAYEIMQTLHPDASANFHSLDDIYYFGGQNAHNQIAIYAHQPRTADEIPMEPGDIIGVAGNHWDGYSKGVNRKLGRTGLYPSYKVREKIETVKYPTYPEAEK
UniProt O43824, sequence (O43824 whole entry, looked up): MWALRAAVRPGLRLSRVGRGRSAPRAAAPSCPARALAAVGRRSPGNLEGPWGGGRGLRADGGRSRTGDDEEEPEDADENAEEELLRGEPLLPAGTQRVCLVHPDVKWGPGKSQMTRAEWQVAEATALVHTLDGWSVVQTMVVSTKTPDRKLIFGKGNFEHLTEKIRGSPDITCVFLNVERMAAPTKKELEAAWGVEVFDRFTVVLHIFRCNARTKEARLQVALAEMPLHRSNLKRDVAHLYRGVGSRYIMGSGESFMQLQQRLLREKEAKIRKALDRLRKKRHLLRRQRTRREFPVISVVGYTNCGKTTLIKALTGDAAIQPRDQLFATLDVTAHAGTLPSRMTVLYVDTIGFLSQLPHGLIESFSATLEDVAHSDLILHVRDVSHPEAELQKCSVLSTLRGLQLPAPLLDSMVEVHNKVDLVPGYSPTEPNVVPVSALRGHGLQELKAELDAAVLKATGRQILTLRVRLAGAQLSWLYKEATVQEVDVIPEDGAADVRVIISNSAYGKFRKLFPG
UniProt Q96HJ9, sequence (Q96HJ9 whole entry, looked up): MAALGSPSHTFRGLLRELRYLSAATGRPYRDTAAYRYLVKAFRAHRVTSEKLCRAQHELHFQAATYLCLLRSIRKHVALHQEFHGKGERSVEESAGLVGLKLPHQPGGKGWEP
UniProt P30519, sequence (P30519 whole entry, looked up): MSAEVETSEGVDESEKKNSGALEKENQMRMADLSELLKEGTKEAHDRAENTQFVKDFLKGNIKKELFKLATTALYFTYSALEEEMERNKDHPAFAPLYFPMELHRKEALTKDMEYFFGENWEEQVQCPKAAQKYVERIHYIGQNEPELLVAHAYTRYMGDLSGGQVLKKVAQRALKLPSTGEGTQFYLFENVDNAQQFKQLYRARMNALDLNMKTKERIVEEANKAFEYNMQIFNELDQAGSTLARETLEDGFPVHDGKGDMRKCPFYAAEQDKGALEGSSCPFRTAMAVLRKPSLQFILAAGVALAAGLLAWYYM

The targets below were run with NCC(=O)Nc1ccc(-n2nc(C(F)(F)F)cc2-c2ccc3c(ccc4ccccc43)c2)cc1 (assay: log2 fold change, soluble protein after heating vs DMSO (PISA); higher = thermal stabilisation; K562 cells, 10 uM, 30 min; active = over 0.2 and 3.5 SD of the protein, either way, in both replicates (recomputed)).
How it was run: (§1)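 K562 cells (2×10^6 cells/mL) were treated with 10 μM compound for 30 min, and aliquots were heated for 3 min over 48°C-58°C. Pooled aliquots were extracted in PBS with 0.5% NP-40 at 4°C, and the supernatant after 21,000xg for 90 min was measured by TMTpro 16plex LC-MS/MS with channel sums equalised. Reported thermal stability, relative to control samples and from duplicates, is a log2 fold change.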
For FOXO3 (UniProt O43524), the log2 fold change was -0.072 (inactive).
In the case of GOPC (UniProt Q9HD26), the log2 fold change is reported as -0.002 (inactive).
With GPX4 (UniProt P36969) the log2 fold change was 0.032 (inactive).
FUT8 (UniProt Q9BYC5) was tested, and the log2 fold change was -0.014 (inactive).
In the case of HADHA (UniProt P40939), the log2 fold change is reported as 0.125 (inactive).
GAGE12F (UniProt P0CL80) was tested, and the log2 fold change was -0.059 (inactive).
For GTPBP6 (UniProt O43824), the log2 fold change was -0.003 (inactive).
GCDH (UniProt Q92947) was tested, and the log2 fold change was 0.006 (inactive).
For IFITM3 (UniProt Q01628), the log2 fold change was 0.14 (inactive).
FIS1 (UniProt Q9Y3D6) was tested, and the log2 fold change was 0.133 (inactive).
In the case of FERMT3 (UniProt Q86UX7), the log2 fold change is reported as -0.065 (inactive).
HDHD2 (UniProt Q9H0R4) was tested, and the log2 fold change was 0.048 (inactive).

What follows are targets tested with Nc1ccccc1NC(=O)c1ccc(CNC(=O)OCc2cccnc2)cc1 [entinostat] in the same assay as above.
How it was run: as §1
For FHOD1 (UniProt Q9Y613), the log2 fold change was -0.103 (inactive).
In the case of GPD1 (UniProt P21695), the log2 fold change is reported as -0.068 (inactive).
GUK1 isoform 2 (UniProt Q16774) was tested, and the log2 fold change was 0.065 (inactive).
For H2AZ1 (UniProt P0C0S5), the log2 fold change was 0.135 (inactive).
In the case of GABARAPL2 (UniProt P60520), the log2 fold change is reported as -0.011 (inactive).
In the case of HLTF (UniProt Q14527), the log2 fold change is reported as 0.069 (inactive).
With FMC1 (UniProt Q96HJ9) the log2 fold change was -0.042 (inactive).
In the case of GALNT11 (UniProt Q8NCW6), the log2 fold change is reported as -0.012 (inactive).
HMOX2 (UniProt P30519) was tested, and the log2 fold change was 0.018 (inactive).
GUSB (UniProt P08236) was tested, and the log2 fold change was -0.066 (inactive).
For FBXO3 (UniProt Q9UK99), the log2 fold change was -0.039 (inactive).
In the case of FCHO1 (UniProt O14526), the log2 fold change is reported as -0.032 (inactive).
With GHDC (UniProt Q8N2G8) the log2 fold change was 0.004 (inactive).
With GLUL (UniProt P15104) the log2 fold change was -0.009 (inactive).
For HNRNPK isoform 2 (UniProt P61978), the log2 fold change was 0.056 (inactive).
With HOOK3 (UniProt Q86VS8) the log2 fold change was 0.063 (inactive).
For GLRX3 (UniProt O76003), the log2 fold change was 0.022 (inactive).
HIST2H3A (UniProt Q71DI3) was tested, and the log2 fold change was 0.196 (inactive).
For GLS (UniProt O94925), the log2 fold change was 0.039 (inactive).
For IDH3A (UniProt P50213), the log2 fold change was -0.025 (inactive).
For HDDC2 (UniProt Q7Z4H3), the log2 fold change was -0.03 (inactive).
GTF3C4 (UniProt Q9UKN8) was tested, and the log2 fold change was 0.024 (inactive).
With IFI30 (UniProt P13284) the log2 fold change was -0.052 (inactive).
In the case of FOXO3 (UniProt O43524), the log2 fold change is reported as -0.063 (inactive).
For GOPC (UniProt Q9HD26), the log2 fold change was -0.092 (inactive).
In the case of GPX4 (UniProt P36969), the log2 fold change is reported as -0.107 (inactive).
In the case of FUT8 (UniProt Q9BYC5), the log2 fold change is reported as 0.042 (inactive).
In the case of HADHA (UniProt P40939), the log2 fold change is reported as 0.045 (inactive).
For GAGE12F (UniProt P0CL80), the log2 fold change was 0.031 (inactive).
For GTPBP6 (UniProt O43824), the log2 fold change was -0.019 (inactive).
In the case of GCDH (UniProt Q92947), the log2 fold change is reported as -0.002 (inactive).
IFITM3 (UniProt Q01628) was tested, and the log2 fold change was 0.008 (inactive).
With FIS1 (UniProt Q9Y3D6) the log2 fold change was -0.004 (inactive).
In the case of FERMT3 (UniProt Q86UX7), the log2 fold change is reported as 0.032 (inactive).
In the case of HDHD2 (UniProt Q9H0R4), the log2 fold change is reported as -0.01 (inactive).
